Holding throughout (experiment): NCI-60 one-dose screen, 48 h (100 = growth as untreated, 0 = no growth, -100 = all killed)
The test system of one assay is NCI-H23 lung. The conditions noted are these: 10 µM unless noted.
The next assay deals with NCI-H226 lung. To be noted: 10 µM unless noted.
For another assay, the system named is NCI-H322M lung. To be noted: 10 µM unless noted.
A further assay concerns HOP-62 NSCLC. To be noted: 10 µM unless noted.
In another assay the test system is NCI-H460 lung. To be noted: 10 µM unless noted.
The test system of the next assay is HOP-92 NSCLC. To be noted: 10 µM unless noted.
For a further assay, the system named is A549/ATCC NSCLC. The conditions noted are these: 10 µM unless noted.
Another assay relates to 786-0 renal. The conditions noted are these: 10 µM unless noted.
For another assay, the system named is COLO 205 colon. To be noted: 10 µM unless noted.
The test system of a further assay is DU-145 prostate. The conditions noted are these: 10 µM unless noted.
The next assay has as its system K-562 leukemia. The conditions noted are these: 10 µM unless noted.
Another assay relates to MALME-3M melanoma. To be noted: 10 µM unless noted.
The subject of the next assay is MDA-MB-231 breast. The conditions noted are these: 10 µM unless noted.
The subject of a further assay is RXF 393 renal. The conditions noted are these: 10 µM unless noted.
The next assay concerns SF-268 CNS. To be noted: 10 µM unless noted.
A further assay deals with SF-295 CNS. The conditions noted are these: 10 µM unless noted.
The test system of the next assay is SF-539 CNS. The conditions noted are these: 10 µM unless noted.
A further assay concerns UACC-257 melanoma. To be noted: 10 µM unless noted.
A further assay deals with M14 melanoma. The conditions noted are these: 10 µM unless noted.
The next assay concerns NCI-H522 lung. To be noted: 10 µM.

The panel holds about 83,000 compounds, 20% with a hit somewhere; the sample as a whole holds those more often.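 Note: values are percent growth. 100 is the growth of untreated cells, values between 100 and 0 indicate rising inhibition; between -100 and 0 indicates cell death.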 A number with no mark means an inactive call. Active and inactive are the calls of the source. How the source made its calls: active means growth percent below 10; inactive means the rest.

For `Nc1nc(NC2CC2)c2ncn(C3C=CC(CO)C3)c2n1` (stereo unspecified), the growth in the assay on NCI-H23 lung is 107%; in the assay on NCI-H226 lung, 91.4%; with NCI-H322M lung it was 94%; in the assay on HOP-62 NSCLC, 104%; in the assay with NCI-H460 lung, 118%; with HOP-92 NSCLC, 97%. The growth is 108% in the assay on A549/ATCC NSCLC; 107% in the assay on 786-0 renal; 121% in the assay with COLO 205 colon; 126% with DU-145 prostate; 84.2% with K-562 leukemia; 105% in the assay with MALME-3M melanoma. In addition, the growth was 98.5% in the assay on MDA-MB-231 breast; -4.67% (active) with RXF 393 renal; 126% in the assay with SF-268 CNS; 106% with SF-295 CNS; 118% in the assay with SF-539 CNS; 100% in the assay with UACC-257 melanoma. Also, the growth in the assay with M14 melanoma is 116%.

As to `COc1ccc(Cl)cc1Nc1nc(C(F)(F)F)ccc1C(=O)N/N=C/c1c(Cl)cccc1Cl`, the growth was 74.1% with NCI-H23 lung; 59.6% in the assay with NCI-H226 lung; 44.7% with NCI-H322M lung; 58.5% with HOP-62 NSCLC; 41.6% in the assay on NCI-H460 lung; 70.9% with HOP-92 NSCLC. For the same molecule, the growth was 39.2% in the assay with NCI-H522 lung; 43.7% in the assay on 786-0 renal; 35.9% in the assay with COLO 205 colon; 33.8% in the assay with K-562 leukemia; 69.3% in the assay on MALME-3M melanoma; 46.3% with MDA-MB-231 breast. Further, the growth in the assay on SF-268 CNS is 65%; with SF-295 CNS, 13.8%; in the assay on SF-539 CNS it was 20.6%; with UACC-257 melanoma, 60.9%; with M14 melanoma, 71.3%.

Take `O=C(NN1C(=O)c2cc(C(=O)O)c(C(=O)O)cc2C1=O)c1ccncc1`: the growth in the assay on NCI-H23 lung was 108%; in the assay with NCI-H226 lung, 95%; in the assay with NCI-H322M lung, 102%; in the assay with HOP-62 NSCLC, 99.3%; with NCI-H460 lung it was 111%; in the assay with HOP-92 NSCLC, 4.14% (active). The growth is 119% in the assay with A549/ATCC NSCLC; 107% with 786-0 renal; 105% with COLO 205 colon; 144% in the assay on DU-145 prostate; 62.4% in the assay with K-562 leukemia; 76.8% with MALME-3M melanoma. Besides, the growth was 80.6% in the assay with MDA-MB-231 breast; 127% with RXF 393 renal; 93.5% in the assay with SF-268 CNS; 102% in the assay with SF-295 CNS; 112% in the assay with SF-539 CNS; 114% with UACC-257 melanoma.

As for `O=[N+]([O-])c1ccc2[nH]cc(-c3c4ccccc4cc4[nH]c5ccc([N+](=O)[O-])cc5c34)c2c1`, the growth with NCI-H23 lung is 33.1%; in the assay with NCI-H226 lung, 39.5%; in the assay with NCI-H322M lung it was 47.3%; with HOP-62 NSCLC, 48.5%; with NCI-H460 lung it was 4.24% (active); in the assay on HOP-92 NSCLC it was 44.7%. Further, the growth in the assay with NCI-H522 lung was 11.3%; with 786-0 renal, 1.4% (active); in the assay with DU-145 prostate, 36.6%; in the assay on K-562 leukemia, 9.96% (active); in the assay with MALME-3M melanoma it was 26.5%; in the assay with MDA-MB-231 breast, 45.6%. The growth with RXF 393 renal is -2.62% (active); with SF-268 CNS it was 33.9%; in the assay with SF-295 CNS it was 22.5%; in the assay on SF-539 CNS it was 44%; in the assay on M14 melanoma it was -3.7% (active).

For the molecule `COC(=O)c1cc2oc(/C=N\NC(=O)c3cc4oc(C)c(C)c4[nH]3)cc2[nH]1`, the growth in the assay with NCI-H23 lung is 104%; in the assay with NCI-H226 lung, 117%; in the assay with NCI-H322M lung, 106%; with HOP-62 NSCLC, 110%; with NCI-H460 lung, 111%; in the assay on HOP-92 NSCLC it was -34.1% (active). The growth in the assay with A549/ATCC NSCLC was 112%; in the assay on 786-0 renal, 107%; in the assay with COLO 205 colon it was 94%; with DU-145 prostate, 147%; in the assay with K-562 leukemia, 84.1%; in the assay with MALME-3M melanoma, 82.5%. Also, the growth with MDA-MB-231 breast is 107%; in the assay on RXF 393 renal, 101%; in the assay with SF-268 CNS it was 106%; in the assay on SF-295 CNS, 84.2%; in the assay on SF-539 CNS it was 101%; with UACC-257 melanoma, 114%.

With `CC(=O)Nc1ccc(C(=O)COc2ccc(/C=C3\CCc4ccccc4C3=O)cc2)cc1`, the growth with NCI-H23 lung was 108%; with NCI-H226 lung, 94.8%; with NCI-H322M lung, 108%; in the assay on HOP-62 NSCLC it was 113%; in the assay on NCI-H460 lung, 124%; in the assay with HOP-92 NSCLC, 114%. For the same molecule, the growth in the assay on NCI-H522 lung is 92.4%; in the assay on 786-0 renal, 97%; with COLO 205 colon it was 143%; in the assay with K-562 leukemia, 80.4%; in the assay with MDA-MB-231 breast, 103%; in the assay on SF-268 CNS, 93.6%. Also, the growth with SF-295 CNS is 104%; in the assay on SF-539 CNS, 115%; in the assay on UACC-257 melanoma, 98.9%; in the assay with M14 melanoma, 115%.

On to `COc1cnc2c(c1)C(=O)c1c-2n(CCCN2CCC(O)CC2)c(=O)c2cc(F)ccc12`, for which the growth in the assay on NCI-H23 lung is -19.9% (active); in the assay on NCI-H226 lung, -83.7% (active); with NCI-H322M lung, -3.95% (active); in the assay with HOP-62 NSCLC it was -20.8% (active); in the assay on NCI-H460 lung, -44.5% (active); in the assay on HOP-92 NSCLC, -7.92% (active). In addition, the growth in the assay with A549/ATCC NSCLC was -77.5% (active); in the assay on 786-0 renal, -45.9% (active); in the assay with COLO 205 colon it was -10.9% (active); in the assay on DU-145 prostate, -8.46% (active); in the assay on K-562 leukemia, -0.117% (active); with MALME-3M melanoma it was -61.9% (active). The growth in the assay with MDA-MB-231 breast was 19.9%; in the assay with RXF 393 renal, -43.1% (active); with SF-268 CNS, 9.51% (active); in the assay on SF-295 CNS, -20.7% (active); in the assay on SF-539 CNS, -17.1% (active); with UACC-257 melanoma it was -16.3% (active). Also, in the assay with M14 melanoma, the growth was -22.4% (active).

Regarding `C/C(=C\CCc1ccoc1)CC/C=C(\C)CCCC1COC(=O)C1` (stereo unspecified), the growth in the assay with NCI-H23 lung was 106%; with NCI-H226 lung, 104%; in the assay with NCI-H322M lung it was 88.9%; with HOP-62 NSCLC, 96.9%; in the assay on NCI-H460 lung it was 98.8%; in the assay with HOP-92 NSCLC, 88%. For the same molecule, the growth is 97% in the assay on A549/ATCC NSCLC; 101% in the assay with 786-0 renal; 109% in the assay with COLO 205 colon; 105% in the assay with DU-145 prostate; 98.4% with K-562 leukemia; 89.5% in the assay with MALME-3M melanoma. Further, the growth with MDA-MB-231 breast is 92.6%; with RXF 393 renal, 99.1%; in the assay with SF-268 CNS it was 107%; in the assay on SF-295 CNS, 99%; in the assay with SF-539 CNS, 93.4%; in the assay with UACC-257 melanoma, 101%. Further, the growth in the assay on M14 melanoma is 104%.

With `Cc1n(Cc2ccc3ccccc3c2)cc[n+]1Cc1ccc2ccccc2c1`, the growth in the assay with NCI-H23 lung is 5.53% (active); with NCI-H226 lung, 19%; in the assay with NCI-H322M lung it was 48.9%; with HOP-62 NSCLC it was 18%; in the assay on NCI-H460 lung it was 9.12% (active); in the assay on HOP-92 NSCLC it was -20.3% (active). For the same molecule, the growth was 42.3% in the assay on A549/ATCC NSCLC; 34% with 786-0 renal; -57.2% (active) in the assay on COLO 205 colon; 35.2% with DU-145 prostate; 10.2% in the assay on K-562 leukemia; -20.9% (active) with MALME-3M melanoma. Moreover, the growth in the assay with MDA-MB-231 breast was -24.3% (active); in the assay on RXF 393 renal it was 3.41% (active); with SF-268 CNS it was 18.9%; in the assay on SF-295 CNS, 15.4%; in the assay on SF-539 CNS, 5.68% (active); in the assay with UACC-257 melanoma it was -28.5% (active). Besides, the growth with M14 melanoma is -15.7% (active).

On to `O=C1C=CC(=O)N1c1ccccn1`, for which the growth with NCI-H23 lung is 102%; with NCI-H226 lung, 108%; in the assay on NCI-H322M lung it was 110%; in the assay on HOP-62 NSCLC it was 113%; in the assay on NCI-H460 lung it was 106%; in the assay with HOP-92 NSCLC, 104%. For the same molecule, the growth in the assay on A549/ATCC NSCLC is 96.9%; in the assay with 786-0 renal it was 105%; with COLO 205 colon, 112%; in the assay with DU-145 prostate, 111%; in the assay on K-562 leukemia, 94.5%; in the assay on MALME-3M melanoma, 124%. In addition, the growth in the assay with MDA-MB-231 breast was 102%; in the assay on RXF 393 renal it was 126%; in the assay on SF-268 CNS it was 99.1%; in the assay on SF-295 CNS, 105%; in the assay on SF-539 CNS it was 99.8%; in the assay on UACC-257 melanoma, 105%. The growth in the assay on M14 melanoma was 105%.

For the origin of these results see PubChem BioAssay (NCI).
